# From PubChem BioAssay (NCATS)
# Several values for one entry are separate records, joined by “and”; a condition that tells them apart may be missing. Identical values can stand only once. Inconclusive results are not listed. Entries that show only a call come without a potency. Activity calls are given as the source filed them. Unless noted, calls follow the shape of the dose curve; as a rule, active = well fitted inhibition curve with a large enough effect; inconclusive = small, poorly fitted or top-dose-only effect; inactive = flat fitted curve, though single readings scatter.
# Experiments:
# [1] = biological target: Ubiquitin carboxyl-terminal hydrolase 1 (Homo sapiens) (UniProt O94782); experiment: Inhibitors of USP1/UAF1: Pilot qHTS (AID 504865); also: nearly all actives have a fitted effect of over 35% in size; also: potency is read from the fitted curve at half-maximal effect;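 as to activity change, negative = inhibition: rhodamine fluorescence freed from ubiquitin-rhodamine substrate followed over time; top concentration of the series differs between compounds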
# Ubiquitin carboxyl-terminal hydrolase 1 (Homo sapiens), sequence (O94782 whole entry, looked up): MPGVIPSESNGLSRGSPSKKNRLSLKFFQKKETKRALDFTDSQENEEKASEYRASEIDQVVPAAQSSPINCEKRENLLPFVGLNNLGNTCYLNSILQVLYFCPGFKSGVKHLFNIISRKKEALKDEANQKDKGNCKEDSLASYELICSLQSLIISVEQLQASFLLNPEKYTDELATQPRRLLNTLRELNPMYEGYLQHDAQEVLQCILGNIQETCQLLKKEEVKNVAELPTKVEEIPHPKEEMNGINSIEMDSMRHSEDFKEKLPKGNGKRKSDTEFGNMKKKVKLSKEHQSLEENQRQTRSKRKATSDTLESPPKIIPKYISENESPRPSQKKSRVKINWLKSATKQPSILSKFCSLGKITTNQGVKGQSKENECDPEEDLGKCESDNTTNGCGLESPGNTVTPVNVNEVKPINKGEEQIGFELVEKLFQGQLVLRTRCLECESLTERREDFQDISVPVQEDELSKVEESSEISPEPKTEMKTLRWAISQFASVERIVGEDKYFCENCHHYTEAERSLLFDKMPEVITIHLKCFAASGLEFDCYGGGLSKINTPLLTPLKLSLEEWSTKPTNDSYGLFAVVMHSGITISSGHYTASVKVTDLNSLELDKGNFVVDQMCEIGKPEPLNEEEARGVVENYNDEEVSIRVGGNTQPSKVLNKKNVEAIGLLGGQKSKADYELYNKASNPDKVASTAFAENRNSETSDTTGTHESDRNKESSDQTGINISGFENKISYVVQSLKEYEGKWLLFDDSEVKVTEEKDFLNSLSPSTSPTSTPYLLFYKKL
# How it was run: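 Deubiquitinase activity followed as kinetic rhodamine fluorescence release from 150 nM Ub-Rho. 1 nM USP1/UAF1 with compound, after 15 min room-temperature preincubation, in HEPES pH 7.8 buffer containing TCEP, EDTA, BSA and Tween-20.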
# [2] = biological target: Glucocorticoid receptor (Homo sapiens) (UniProt P04150); experiment: qHTS assay for small molecule agonists of glucocorticoid receptor signaling (AID 588532; active = well fitted curve in the direction sought with a large enough effect in the signal ratio, with a control signal flat; the % refers to the signal ratio); settings: HeLa MMTV-bla, beta-lactamase ratio, agonist, 18 h; stronger effect = higher value; percent of dexamethasone control, DMSO zero
# Glucocorticoid receptor (Homo sapiens), sequence (P04150 whole entry, looked up): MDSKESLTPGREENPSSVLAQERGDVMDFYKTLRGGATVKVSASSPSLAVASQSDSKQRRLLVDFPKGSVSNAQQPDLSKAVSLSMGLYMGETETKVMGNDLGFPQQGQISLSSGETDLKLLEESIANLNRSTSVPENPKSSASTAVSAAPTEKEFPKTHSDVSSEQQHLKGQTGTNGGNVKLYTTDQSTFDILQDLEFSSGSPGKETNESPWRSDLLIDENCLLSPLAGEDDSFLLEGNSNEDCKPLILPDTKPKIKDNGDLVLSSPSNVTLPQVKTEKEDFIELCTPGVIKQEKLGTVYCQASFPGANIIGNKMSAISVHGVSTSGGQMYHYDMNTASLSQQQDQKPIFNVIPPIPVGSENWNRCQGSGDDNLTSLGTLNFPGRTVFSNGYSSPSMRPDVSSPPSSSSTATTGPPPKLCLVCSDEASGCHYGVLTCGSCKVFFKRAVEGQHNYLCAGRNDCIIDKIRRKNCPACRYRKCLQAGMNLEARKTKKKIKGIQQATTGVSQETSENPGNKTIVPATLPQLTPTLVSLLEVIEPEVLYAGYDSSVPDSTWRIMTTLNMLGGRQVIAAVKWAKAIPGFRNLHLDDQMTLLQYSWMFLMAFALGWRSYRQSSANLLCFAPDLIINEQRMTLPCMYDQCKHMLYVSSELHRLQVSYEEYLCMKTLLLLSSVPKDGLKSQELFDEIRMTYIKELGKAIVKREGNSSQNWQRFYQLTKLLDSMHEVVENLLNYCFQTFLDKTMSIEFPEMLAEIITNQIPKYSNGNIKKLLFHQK
# How it was run: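 Titration series, up to 92 uM, applied to GRE-bla HeLa cells for 18 h at 37 C. Detection by CCF4 FRET substrate after 2 h at RT.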
# [3] = biological target: Glucocorticoid receptor (Homo sapiens) (UniProt P04150); experiment: qHTS assay for small molecule antagonists of glucocorticoid receptor signaling (AID 588533; active = well fitted inhibition curve with a large enough effect in the signal ratio, with a control signal flat, not every such curve was filed as active; the % refers to the signal ratio;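 also: cells stimulated with 2 nM dexamethasone as agonist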)
# How it was run: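 Antagonist-mode qHTS: compound titrations added to GRE-bla HeLa cells, then dexamethasone 2 nM final; 18 h, 37 C. CCF4 FRET fluorescence normalized to dexamethasone and DMSO; IC50 from Hill fit.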
# [4] = qHTS assay for small molecule antagonists of peroxisome proliferator-activated receptor delta signaling (AID 588535; active = well fitted inhibition curve with a large enough effect in the signal ratio, with a control signal flat, not every such curve was filed as active; the % refers to the signal ratio;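 as to max response: cells co-treated with a PPAR-delta agonist as stimulator during compound exposure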); settings: HEK293T PPARd-UAS-bla, beta-lactamase FRET ratio, 18 h; 460 nm channel
# How it was run: (§1)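 Reporter: UAS-bla under PPAR-delta response element, HEK293T host. Medium: 2% charcoal/dextran FBS. Dosing: titration, 18 hrs, 37 C. Detection: CCF4, 2 hrs RT, 405 ex/460 and 530 em.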
# [5] = biological target: Peroxisome proliferator-activated receptor delta (Homo sapiens) (UniProt Q03181); experiment: as above
# Peroxisome proliferator-activated receptor delta (Homo sapiens), sequence (Q03181 whole entry, looked up): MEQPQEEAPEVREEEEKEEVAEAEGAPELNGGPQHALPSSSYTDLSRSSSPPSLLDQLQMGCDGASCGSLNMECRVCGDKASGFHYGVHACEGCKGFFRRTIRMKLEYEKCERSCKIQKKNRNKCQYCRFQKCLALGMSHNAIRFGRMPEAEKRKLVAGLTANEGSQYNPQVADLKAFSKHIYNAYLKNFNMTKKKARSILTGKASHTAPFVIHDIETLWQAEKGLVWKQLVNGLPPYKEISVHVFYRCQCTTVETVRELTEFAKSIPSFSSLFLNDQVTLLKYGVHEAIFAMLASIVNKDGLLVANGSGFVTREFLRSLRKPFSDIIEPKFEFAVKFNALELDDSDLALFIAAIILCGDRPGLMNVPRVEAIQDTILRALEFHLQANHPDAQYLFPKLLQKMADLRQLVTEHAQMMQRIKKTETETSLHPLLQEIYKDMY
# How it was run: as §1
# [6] = biological target: Peroxisome proliferator-activated receptor gamma (Homo sapiens) (UniProt P37231); experiment: qHTS assay for small molecule agonists of peroxisome proliferator-activated receptor gamma signaling (AID 588536; active = well fitted curve in the direction sought with a large enough effect in the signal ratio, with a control signal flat, not every such curve was filed as active; the % refers to the signal ratio)
# Peroxisome proliferator-activated receptor gamma (Homo sapiens), sequence (P37231 whole entry, looked up): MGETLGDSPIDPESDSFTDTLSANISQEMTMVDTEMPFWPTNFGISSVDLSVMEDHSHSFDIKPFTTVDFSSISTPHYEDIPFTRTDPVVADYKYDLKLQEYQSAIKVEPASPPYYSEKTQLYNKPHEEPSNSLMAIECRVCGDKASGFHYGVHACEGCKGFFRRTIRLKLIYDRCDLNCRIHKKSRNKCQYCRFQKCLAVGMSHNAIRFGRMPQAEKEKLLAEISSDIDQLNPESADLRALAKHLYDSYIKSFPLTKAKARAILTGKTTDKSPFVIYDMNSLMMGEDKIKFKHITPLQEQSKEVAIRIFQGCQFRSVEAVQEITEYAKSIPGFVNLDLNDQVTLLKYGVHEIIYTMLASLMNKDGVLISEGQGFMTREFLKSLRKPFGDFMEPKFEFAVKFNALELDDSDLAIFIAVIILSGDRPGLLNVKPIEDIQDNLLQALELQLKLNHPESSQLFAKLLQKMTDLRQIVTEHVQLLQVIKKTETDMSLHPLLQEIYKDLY
# How it was run: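 HEK293 UAS-bla reporter line, 1% charcoal/dextran FBS; titration, 16 h, 37 C; CCF4 loading 2 h RT; fluorescence 460/530 nm. Normalized to rosiglitazone 2 uM = 100%, DMSO = 0%.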
# [7] = biological target: Peroxisome proliferator-activated receptor gamma (Homo sapiens) (UniProt P37231); experiment: qHTS assay for small molecule antagonists of peroxisome proliferator-activated receptor gamma signaling (AID 588537; active = well fitted inhibition curve with a large enough effect in the signal ratio, with a control signal flat, not every such curve was filed as active; the % refers to the signal ratio;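 also: reporter cells co-stimulated with 50 nM rosiglitazone agonist during compound treatment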)
# How it was run: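 We seeded GeneBLAzer HEK293 reporter cells at 3000 per well, allowed 6-6.5 h attachment at 37 C, then co-treated with test compound titrations and 50 nM rosiglitazone overnight (16 h). Inhibition was quantified from 460/530 nm emission ratios.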
# [8] = biological target: DNA dC->dU-editing enzyme APOBEC-3G (Homo sapiens) (UniProt Q9HC16); experiment: qHTS for inhibitors of Vif-A3G interactions: Validation (AID 588379)
# DNA dC->dU-editing enzyme APOBEC-3G (Homo sapiens), sequence (Q9HC16 whole entry, looked up): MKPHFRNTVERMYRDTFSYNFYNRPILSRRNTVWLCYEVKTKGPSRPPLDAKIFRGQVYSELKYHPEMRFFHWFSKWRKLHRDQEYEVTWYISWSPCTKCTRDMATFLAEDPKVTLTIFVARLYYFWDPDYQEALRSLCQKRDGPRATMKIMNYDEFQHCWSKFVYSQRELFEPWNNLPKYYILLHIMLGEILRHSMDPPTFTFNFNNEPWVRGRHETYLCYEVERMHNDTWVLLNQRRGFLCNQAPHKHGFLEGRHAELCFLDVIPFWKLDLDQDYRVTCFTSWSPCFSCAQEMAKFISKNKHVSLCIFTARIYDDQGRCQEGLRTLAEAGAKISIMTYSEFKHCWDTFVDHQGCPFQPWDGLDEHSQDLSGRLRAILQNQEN
# How it was run: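 HeLa cells stably expressing Vif and A3G-eYFP, 700 cells/well, incubated overnight at 37 deg C, then exposed to compound overnight at 37 deg C. Inhibition of Vif-mediated degradation read as increased yellow fluorescence (Ex 488/Em 500-530) by laser-scanning cytometry.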
# [9] = biological target: Estrogen receptor (Homo sapiens) (UniProt P03372); experiment: qHTS assay for small molecule antagonists of estrogen receptor alpha signaling (AID 588513; active = well fitted curve in the direction sought with a large enough effect in the signal ratio, with a control signal flat, not every such curve was filed as active; the % refers to the signal ratio)
# Estrogen receptor (Homo sapiens), sequence (P03372 whole entry, looked up): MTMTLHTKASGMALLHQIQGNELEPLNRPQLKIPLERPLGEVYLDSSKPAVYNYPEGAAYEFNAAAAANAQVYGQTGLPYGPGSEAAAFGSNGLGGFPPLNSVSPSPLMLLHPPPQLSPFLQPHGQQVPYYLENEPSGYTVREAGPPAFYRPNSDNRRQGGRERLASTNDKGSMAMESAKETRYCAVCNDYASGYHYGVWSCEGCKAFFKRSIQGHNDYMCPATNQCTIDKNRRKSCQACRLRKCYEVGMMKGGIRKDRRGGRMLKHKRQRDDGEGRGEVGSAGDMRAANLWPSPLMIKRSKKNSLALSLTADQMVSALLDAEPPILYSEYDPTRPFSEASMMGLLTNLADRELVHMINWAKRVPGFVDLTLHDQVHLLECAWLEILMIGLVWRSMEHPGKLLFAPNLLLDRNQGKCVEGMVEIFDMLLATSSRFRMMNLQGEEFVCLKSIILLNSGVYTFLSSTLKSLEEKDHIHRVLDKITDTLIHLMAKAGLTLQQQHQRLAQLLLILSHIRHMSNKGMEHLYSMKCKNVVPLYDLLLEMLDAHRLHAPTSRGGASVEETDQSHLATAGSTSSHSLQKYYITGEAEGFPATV
# How it was run: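 Antagonist mode: inhibition of 0.5 nM 17-beta-estradiol-driven beta-lactamase reporter in HEK 293 ER-alpha-UAS-bla cells, 18 h at 37C, CCF4 readout after 2 h at RT. Normalised to estradiol and DMSO; titration fitted to Hill.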
# [10] = biological target: Androgen receptor (Homo sapiens) (UniProt P10275); experiment: qHTS assay for small molecule agonists of androgen receptor signaling (AID 588515; active = well fitted curve in the direction sought with a large enough effect in the signal ratio, with a control signal flat; the % refers to the signal ratio); settings: AR-UAS-bla HEK293, beta-lactamase ratio, agonist 16 h; stronger effect = higher value
# Androgen receptor (Homo sapiens), sequence (P10275 whole entry, looked up): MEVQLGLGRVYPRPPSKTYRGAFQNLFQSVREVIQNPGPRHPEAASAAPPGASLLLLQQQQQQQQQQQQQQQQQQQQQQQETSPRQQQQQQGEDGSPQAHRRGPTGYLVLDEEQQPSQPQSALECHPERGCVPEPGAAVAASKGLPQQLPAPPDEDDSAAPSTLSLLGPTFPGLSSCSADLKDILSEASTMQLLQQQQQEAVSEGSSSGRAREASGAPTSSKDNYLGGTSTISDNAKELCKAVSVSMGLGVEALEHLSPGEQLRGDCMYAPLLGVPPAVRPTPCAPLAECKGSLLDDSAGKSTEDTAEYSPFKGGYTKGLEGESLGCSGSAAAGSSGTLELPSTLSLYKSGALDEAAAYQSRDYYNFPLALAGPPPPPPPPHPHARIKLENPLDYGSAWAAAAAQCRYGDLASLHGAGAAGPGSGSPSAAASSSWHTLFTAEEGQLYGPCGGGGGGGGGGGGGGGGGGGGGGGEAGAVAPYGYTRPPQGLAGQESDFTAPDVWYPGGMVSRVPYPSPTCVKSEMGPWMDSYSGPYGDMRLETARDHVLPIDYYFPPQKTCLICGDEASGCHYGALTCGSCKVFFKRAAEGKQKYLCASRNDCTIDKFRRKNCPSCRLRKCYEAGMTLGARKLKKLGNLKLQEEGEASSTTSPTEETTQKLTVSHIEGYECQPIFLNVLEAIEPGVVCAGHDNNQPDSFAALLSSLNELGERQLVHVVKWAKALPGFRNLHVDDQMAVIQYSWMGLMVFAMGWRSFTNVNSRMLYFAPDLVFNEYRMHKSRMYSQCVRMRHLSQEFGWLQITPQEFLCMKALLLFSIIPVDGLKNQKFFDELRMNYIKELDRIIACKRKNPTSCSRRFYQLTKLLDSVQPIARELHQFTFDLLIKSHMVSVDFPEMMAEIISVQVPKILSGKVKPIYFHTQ
# How it was run: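 EC50 and efficacy came from Hill fits of titrations (up to 92 uM) normalized to 30 nM R1881 as 100% and DMSO as 0%. Compound exposure was 16 h at 37 C on AR-UAS-bla HEK293 cells, with a 405/460/530 nm CCF4 fluorescence read.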
# [11] = biological target: Androgen receptor (Homo sapiens) (UniProt P10275); experiment: qHTS assay for small molecule antagonists of androgen receptor signaling (AID 588516; active = well fitted curve in the direction sought with a large enough effect in the signal ratio, with a control signal flat, not every such curve was filed as active; the % refers to the signal ratio)
# How it was run: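 Antagonist mode: inhibition of R1881-stimulated (10 nM final) bla reporter in GeneBLAzer AR HEK 293 cells, 16 h at 37C, compounds titrated. IC50 and efficacy from Hill-equation fits of 405/460–530 nm FRET ratios.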
# [12] = biological target: Bile acid receptor (Homo sapiens) (UniProt Q96RI1); experiment: qHTS assay for small molecule antagonists of farnesoid X receptor signaling (AID 588526; calls by dose curve; also: potency is read from the fitted curve at half-maximal effect)
# Bile acid receptor (Homo sapiens), sequence (Q96RI1 whole entry, looked up): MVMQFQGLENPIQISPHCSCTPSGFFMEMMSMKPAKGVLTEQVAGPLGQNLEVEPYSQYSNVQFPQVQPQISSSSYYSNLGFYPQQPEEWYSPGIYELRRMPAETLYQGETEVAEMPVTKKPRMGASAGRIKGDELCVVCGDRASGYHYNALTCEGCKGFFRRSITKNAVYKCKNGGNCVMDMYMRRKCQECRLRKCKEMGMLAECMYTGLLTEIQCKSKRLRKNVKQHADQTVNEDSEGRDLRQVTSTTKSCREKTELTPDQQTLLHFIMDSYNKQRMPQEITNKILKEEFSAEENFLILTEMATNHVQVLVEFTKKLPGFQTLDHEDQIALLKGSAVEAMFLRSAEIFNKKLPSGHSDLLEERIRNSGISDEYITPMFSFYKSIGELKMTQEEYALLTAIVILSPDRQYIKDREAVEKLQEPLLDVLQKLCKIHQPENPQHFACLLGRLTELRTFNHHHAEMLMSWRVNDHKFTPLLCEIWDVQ
# How it was run: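 Concentration-response titrations were fitted to the Hill equation for half-maximal inhibition and maximal response, with data normalised to 50 uM chenodeoxycholic acid and DMSO control wells. Cells: FXR-UAS-bla HEK293T, dialyzed FBS.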
smiles,measurement,setting,value
Cc1ccccc1,Potency,[1],inactive
same,activation,[2],-1.45% (inactive) and 2.79% (inactive)
same,outcome,[3],inactive
same,max response,[4],1.03% and 40.9%
same,outcome,[5],inactive
same,outcome,[6],inactive
same,outcome,[7],inactive
O=c1ccn([C@@H]2O[C@H](CO)[C@@H](O)[C@H]2O)c(=O)[nH]1,outcome,[8],inactive
CCCCC(CC)COC(=O)CC(C(=O)OCC(CC)CCCC)S(=O)(=O)O (configuration not stated),Potency,[1],50.1 µM (active)
same,activation,[2],-0.211% (inactive)
same,outcome,[3],inactive
same,max response,[4],46.2%
same,outcome,[5],inactive
CCOc1ccc2c(c1)C(C)=CC(C)(C)N2,"activity change, negative = inhibition",[1],-8.83% [at 11.4 µM] (inactive)
same,outcome,[9],inactive
same,activation,[10],15.4% (inactive)
same,outcome,[11],inactive
O=C(O)CCC(=O)C(=O)O,Potency,[1],inactive
same,outcome,[9],inactive
same,activation,[2],-1.14% (inactive)
same,outcome,[3],inactive
same,outcome,[6],inactive
same,outcome,[7],inactive
CC(Cc1ccc(O)c(O)c1)C(C)Cc1ccc(O)c(O)c1 (configuration not stated),outcome,[8],inactive
CC(C)(C)NC(=O)[C@@H]1C[C@@H]2CCCC[C@@H]2CN1C[C@@H](O)[C@H](Cc1ccccc1)NC(=O)[C@H](CC(N)=O)NC(=O)c1ccc2ccccc2n1,Potency,[12],44.7 µM (active)
OCc1ccccc1O[C@@H]1O[C@H](CO)[C@@H](O)[C@H](O)[C@H]1O,Potency,[1],inactive
same,outcome,[8],inactive
